For assay [1], the target named is T1, Ephrin type-A receptor 3 (Homo sapiens) (UniProt P29320).
T1 sequence (whole entry): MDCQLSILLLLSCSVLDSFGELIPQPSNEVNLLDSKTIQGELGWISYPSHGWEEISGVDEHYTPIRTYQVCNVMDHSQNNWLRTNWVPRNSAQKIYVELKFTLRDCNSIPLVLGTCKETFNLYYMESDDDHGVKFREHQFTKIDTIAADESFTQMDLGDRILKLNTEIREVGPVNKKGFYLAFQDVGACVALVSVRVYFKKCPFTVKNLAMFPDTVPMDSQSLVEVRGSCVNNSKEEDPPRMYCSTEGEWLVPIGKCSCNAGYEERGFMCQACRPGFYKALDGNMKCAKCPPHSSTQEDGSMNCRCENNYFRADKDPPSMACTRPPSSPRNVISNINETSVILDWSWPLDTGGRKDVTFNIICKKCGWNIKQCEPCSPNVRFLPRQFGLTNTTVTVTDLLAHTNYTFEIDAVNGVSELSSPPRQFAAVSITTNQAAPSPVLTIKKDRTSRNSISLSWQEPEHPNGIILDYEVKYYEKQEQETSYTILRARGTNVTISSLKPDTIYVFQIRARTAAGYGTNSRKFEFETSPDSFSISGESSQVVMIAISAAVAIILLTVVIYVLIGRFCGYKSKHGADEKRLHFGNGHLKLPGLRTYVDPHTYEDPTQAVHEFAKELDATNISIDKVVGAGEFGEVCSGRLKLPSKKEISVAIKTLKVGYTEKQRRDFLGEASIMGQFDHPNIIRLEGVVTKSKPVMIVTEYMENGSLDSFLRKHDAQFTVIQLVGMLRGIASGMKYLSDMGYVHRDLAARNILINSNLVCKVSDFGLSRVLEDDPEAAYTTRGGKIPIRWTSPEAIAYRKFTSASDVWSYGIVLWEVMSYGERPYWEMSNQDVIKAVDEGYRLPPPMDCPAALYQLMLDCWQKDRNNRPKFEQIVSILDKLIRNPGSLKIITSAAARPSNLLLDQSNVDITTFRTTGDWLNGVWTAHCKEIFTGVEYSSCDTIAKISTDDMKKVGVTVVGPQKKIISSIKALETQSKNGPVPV
Particulars: at 10 µM.

In assay [2] the target is Ephrin type-A receptor 4 (Homo sapiens) (UniProt P54764). Particulars: at 10 µM.
For assay [3], the target named is Ephrin type-A receptor 5 (Homo sapiens) (UniProt P54756). The following applies: at 10 µM.
Assay [4] addresses Ephrin type-A receptor 7 (Homo sapiens) (UniProt Q15375). Particulars: at 1 µM.
For assay [5] the target is unchanged. Particulars: at 10 µM.
The target in assay [6] is T2, Ephrin type-A receptor 8 (Homo sapiens) (UniProt P29322).
T2 sequence (whole entry): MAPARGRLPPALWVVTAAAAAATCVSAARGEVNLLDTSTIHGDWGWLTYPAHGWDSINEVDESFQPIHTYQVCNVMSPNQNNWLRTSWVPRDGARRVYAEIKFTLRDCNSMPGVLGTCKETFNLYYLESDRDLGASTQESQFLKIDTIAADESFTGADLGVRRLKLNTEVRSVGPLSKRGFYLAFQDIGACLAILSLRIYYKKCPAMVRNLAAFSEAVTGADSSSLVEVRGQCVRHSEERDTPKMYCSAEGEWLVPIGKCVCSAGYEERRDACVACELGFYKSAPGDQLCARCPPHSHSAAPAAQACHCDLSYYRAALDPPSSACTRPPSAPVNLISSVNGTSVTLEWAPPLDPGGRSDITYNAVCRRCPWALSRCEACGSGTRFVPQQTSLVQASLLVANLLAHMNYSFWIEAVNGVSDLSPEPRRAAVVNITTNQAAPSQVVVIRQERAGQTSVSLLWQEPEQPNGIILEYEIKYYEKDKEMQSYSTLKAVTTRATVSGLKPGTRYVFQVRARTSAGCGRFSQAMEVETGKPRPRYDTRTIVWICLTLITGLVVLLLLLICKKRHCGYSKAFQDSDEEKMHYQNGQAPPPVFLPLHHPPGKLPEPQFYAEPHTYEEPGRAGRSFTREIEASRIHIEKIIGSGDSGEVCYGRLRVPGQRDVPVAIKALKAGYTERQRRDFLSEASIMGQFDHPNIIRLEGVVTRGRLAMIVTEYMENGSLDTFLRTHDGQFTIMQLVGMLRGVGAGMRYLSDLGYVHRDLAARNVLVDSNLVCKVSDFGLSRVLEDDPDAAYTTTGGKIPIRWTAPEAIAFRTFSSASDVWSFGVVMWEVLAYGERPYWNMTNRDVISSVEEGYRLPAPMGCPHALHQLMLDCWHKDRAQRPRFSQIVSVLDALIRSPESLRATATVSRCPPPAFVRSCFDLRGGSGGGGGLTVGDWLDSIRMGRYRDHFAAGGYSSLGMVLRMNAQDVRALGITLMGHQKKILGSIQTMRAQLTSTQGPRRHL
The following applies: at 1 µM.

Assay [7] addresses T2, Ephrin type-A receptor 8 (Homo sapiens). Particulars: at 10 µM.
The target of assay [8] is T3, Ephrin type-B receptor 4 (Homo sapiens) (UniProt P54760).
T3 sequence (whole entry): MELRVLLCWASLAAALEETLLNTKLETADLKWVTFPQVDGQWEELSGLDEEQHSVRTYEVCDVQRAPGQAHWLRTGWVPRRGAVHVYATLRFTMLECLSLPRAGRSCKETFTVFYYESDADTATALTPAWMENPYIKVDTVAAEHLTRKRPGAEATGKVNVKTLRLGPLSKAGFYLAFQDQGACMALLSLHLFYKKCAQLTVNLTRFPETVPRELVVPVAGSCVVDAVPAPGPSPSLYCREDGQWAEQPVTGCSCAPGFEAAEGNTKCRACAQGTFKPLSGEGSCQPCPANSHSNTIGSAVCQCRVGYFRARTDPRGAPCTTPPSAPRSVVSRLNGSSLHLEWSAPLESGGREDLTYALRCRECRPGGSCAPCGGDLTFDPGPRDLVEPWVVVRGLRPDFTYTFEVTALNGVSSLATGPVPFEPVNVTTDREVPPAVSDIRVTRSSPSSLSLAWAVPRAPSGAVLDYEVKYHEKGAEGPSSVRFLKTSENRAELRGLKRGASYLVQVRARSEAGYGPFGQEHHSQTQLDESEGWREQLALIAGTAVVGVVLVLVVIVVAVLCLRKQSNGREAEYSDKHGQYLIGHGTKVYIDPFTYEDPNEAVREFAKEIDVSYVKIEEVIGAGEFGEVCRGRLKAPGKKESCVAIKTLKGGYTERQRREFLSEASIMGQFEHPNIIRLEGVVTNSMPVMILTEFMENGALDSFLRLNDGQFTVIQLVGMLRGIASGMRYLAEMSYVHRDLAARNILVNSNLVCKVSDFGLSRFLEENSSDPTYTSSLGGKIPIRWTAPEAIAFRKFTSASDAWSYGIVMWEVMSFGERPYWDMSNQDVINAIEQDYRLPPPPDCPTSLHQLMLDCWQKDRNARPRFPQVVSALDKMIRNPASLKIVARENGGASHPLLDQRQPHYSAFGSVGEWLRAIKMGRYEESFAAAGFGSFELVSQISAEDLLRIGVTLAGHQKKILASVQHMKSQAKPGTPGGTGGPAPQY
The following applies: at 1 µM.

For assay [9], the target named is T3, Ephrin type-B receptor 4 (Homo sapiens). Particulars: at 10 µM.
Assay [10] has as its target Focal adhesion kinase 1 (Homo sapiens) (UniProt Q05397). Particulars: at 1 µM.
In assay [11] the target is Ephrin type-A receptor 5 (Homo sapiens) (UniProt P54756). The following applies: at 1 µM.
For assay [12], the target named is T4, Ephrin type-B receptor 1 (Homo sapiens) (UniProt P54762).
T4 sequence (whole entry): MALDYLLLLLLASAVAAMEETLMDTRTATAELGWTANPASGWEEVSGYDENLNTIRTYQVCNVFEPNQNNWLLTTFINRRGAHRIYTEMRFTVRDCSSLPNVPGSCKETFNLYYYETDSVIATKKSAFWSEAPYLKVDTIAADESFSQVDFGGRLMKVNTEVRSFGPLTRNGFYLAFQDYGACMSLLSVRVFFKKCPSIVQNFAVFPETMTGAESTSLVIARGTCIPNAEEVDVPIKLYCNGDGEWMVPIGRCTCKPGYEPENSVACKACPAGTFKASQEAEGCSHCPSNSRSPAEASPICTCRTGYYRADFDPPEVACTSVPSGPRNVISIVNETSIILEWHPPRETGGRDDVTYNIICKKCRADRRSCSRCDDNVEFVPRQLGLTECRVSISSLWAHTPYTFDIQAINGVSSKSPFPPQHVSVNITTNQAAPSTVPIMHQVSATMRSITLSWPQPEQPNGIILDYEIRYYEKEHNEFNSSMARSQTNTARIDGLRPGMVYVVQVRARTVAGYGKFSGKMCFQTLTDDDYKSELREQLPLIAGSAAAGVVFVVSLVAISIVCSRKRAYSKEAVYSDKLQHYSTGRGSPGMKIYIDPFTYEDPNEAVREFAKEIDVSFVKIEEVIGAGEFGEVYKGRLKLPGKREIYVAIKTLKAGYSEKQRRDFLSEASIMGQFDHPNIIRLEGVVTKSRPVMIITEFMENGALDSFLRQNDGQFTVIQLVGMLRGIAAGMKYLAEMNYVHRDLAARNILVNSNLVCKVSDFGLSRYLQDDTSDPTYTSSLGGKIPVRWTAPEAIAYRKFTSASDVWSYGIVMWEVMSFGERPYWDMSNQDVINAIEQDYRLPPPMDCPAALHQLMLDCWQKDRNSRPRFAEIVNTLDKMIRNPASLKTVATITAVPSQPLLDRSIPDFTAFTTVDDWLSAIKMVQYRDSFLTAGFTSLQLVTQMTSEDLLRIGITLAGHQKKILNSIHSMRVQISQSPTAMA
The following applies: at 1 µM.

Assay [13] addresses T4, Ephrin type-B receptor 1 (Homo sapiens). Particulars: at 10 µM.
The target of assay [14] is T5, Ephrin type-B receptor 3 (Homo sapiens) (UniProt P54753).
T5 sequence (whole entry): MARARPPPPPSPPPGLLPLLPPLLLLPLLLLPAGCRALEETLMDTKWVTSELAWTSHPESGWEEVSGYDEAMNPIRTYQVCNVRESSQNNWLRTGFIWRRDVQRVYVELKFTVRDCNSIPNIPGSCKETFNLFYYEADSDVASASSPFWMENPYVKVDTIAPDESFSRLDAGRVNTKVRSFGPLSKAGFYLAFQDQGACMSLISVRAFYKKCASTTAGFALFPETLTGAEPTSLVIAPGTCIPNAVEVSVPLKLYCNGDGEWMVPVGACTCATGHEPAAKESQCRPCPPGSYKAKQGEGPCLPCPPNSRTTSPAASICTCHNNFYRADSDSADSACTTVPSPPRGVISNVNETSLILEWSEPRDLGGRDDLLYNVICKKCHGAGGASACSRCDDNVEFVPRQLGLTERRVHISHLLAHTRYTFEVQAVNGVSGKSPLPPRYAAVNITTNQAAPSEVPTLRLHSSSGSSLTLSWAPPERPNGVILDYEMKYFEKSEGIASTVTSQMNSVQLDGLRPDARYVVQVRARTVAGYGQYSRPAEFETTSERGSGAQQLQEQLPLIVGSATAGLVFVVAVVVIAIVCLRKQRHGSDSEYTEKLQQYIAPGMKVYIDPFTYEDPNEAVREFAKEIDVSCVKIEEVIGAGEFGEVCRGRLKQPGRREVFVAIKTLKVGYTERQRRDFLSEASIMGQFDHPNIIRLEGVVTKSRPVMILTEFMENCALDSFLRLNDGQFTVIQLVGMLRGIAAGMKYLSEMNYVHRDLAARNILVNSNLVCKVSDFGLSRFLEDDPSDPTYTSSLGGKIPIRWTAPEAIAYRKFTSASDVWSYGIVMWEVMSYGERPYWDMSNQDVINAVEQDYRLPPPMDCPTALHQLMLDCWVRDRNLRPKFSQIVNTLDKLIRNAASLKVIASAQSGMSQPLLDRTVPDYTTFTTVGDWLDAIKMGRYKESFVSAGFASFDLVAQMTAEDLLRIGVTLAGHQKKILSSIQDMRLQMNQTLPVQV
The following applies: at 10 µM.

In assay [15] the target is Receptor tyrosine-protein kinase erbB-4 (Homo sapiens) (UniProt Q15303). The following applies: at 1 µM.
The target is the same in assay [16]. The following applies: at 10 µM.

Consider two compounds from ChEMBL document CHEMBL2218924, “A broad activity screen in support of a chemogenomic map for kinase signalling research and drug discovery” (Biochem J, 2013).

Ephrin type-A receptor 5 (Homo sapiens), sequence (P54756 whole entry): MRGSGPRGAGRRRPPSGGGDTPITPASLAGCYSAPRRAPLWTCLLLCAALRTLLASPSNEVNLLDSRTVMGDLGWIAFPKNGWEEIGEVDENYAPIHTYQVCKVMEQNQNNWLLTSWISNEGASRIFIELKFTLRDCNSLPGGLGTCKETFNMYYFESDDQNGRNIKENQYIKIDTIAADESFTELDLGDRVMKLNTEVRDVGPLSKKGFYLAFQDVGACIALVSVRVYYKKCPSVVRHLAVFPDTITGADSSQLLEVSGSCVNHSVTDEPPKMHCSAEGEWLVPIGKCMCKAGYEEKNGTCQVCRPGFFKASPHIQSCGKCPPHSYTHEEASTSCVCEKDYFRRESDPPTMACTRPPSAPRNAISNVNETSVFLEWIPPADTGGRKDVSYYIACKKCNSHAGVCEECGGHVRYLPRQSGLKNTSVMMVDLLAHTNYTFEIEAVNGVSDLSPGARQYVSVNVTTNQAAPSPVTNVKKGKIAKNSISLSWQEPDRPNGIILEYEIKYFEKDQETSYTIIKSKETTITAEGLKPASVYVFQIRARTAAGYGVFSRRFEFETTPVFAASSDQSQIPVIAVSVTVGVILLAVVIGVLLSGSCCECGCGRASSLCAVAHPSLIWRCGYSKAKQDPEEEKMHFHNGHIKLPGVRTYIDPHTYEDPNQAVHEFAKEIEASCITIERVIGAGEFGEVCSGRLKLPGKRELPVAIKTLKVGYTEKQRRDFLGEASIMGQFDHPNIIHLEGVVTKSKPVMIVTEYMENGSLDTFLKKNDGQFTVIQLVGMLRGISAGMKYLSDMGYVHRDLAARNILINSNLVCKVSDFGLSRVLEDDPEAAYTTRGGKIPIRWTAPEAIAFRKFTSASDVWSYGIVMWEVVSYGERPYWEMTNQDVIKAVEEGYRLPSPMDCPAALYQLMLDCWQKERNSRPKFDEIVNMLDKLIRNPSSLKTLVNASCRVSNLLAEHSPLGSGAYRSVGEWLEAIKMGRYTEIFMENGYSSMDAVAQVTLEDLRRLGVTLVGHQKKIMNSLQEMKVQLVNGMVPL
Ephrin type-A receptor 7 (Homo sapiens), sequence (Q15375 28-998 limits assumed): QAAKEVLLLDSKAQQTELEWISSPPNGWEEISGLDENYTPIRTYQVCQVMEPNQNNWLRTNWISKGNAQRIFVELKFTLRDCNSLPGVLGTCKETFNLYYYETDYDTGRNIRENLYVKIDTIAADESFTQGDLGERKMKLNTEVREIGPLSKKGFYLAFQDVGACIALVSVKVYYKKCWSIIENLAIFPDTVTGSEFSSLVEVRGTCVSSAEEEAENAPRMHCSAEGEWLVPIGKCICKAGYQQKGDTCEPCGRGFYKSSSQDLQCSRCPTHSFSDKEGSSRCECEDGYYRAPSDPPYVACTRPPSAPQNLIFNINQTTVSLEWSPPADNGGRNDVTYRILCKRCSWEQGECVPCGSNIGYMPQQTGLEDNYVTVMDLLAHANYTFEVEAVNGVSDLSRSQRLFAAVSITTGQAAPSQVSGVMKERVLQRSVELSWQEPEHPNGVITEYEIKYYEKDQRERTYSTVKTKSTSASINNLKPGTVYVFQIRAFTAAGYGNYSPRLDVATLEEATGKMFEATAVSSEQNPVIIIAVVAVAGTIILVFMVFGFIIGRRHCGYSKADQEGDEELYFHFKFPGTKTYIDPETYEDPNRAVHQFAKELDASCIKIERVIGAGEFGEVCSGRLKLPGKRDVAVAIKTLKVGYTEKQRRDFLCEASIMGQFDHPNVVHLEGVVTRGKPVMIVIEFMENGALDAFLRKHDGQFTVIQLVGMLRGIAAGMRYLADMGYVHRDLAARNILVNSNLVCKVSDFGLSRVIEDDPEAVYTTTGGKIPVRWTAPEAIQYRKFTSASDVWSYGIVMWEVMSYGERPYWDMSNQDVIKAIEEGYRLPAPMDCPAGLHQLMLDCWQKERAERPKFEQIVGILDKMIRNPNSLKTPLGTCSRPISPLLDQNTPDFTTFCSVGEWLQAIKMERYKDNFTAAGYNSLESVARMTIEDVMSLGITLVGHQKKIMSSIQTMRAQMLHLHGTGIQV
Receptor tyrosine-protein kinase erbB-4 (Homo sapiens), sequence (Q15303 whole entry): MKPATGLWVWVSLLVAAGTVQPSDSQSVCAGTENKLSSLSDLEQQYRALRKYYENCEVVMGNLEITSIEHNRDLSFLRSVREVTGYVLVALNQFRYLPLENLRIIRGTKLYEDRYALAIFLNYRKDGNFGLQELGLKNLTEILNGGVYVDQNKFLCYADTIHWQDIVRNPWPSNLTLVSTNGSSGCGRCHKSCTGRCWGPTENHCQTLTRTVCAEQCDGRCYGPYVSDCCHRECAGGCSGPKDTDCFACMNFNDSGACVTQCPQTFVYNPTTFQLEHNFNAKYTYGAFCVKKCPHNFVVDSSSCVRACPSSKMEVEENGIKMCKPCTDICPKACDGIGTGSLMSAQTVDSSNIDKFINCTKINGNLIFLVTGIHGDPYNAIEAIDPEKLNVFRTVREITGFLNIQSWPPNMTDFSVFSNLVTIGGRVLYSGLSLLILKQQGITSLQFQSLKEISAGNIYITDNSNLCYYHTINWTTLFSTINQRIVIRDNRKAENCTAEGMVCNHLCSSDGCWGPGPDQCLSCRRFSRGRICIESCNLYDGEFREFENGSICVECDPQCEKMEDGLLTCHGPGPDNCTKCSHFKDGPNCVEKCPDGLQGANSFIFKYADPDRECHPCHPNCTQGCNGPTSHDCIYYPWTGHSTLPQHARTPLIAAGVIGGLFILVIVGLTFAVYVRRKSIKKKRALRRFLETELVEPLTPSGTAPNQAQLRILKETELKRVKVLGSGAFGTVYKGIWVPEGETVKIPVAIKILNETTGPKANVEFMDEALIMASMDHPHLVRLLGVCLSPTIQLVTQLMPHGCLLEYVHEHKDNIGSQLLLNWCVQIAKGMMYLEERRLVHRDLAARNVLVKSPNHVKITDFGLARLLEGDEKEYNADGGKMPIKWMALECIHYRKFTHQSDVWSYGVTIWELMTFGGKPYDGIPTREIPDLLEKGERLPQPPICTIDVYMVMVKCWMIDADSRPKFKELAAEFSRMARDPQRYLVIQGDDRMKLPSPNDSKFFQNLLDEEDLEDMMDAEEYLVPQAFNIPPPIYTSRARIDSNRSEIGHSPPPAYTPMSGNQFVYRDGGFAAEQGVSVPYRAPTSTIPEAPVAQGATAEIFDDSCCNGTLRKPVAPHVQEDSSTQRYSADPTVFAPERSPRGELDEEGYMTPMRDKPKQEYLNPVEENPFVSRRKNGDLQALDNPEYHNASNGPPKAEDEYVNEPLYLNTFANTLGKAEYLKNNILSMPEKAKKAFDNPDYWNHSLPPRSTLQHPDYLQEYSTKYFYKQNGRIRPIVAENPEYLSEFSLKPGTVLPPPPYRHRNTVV
Ephrin type-A receptor 4 (Homo sapiens), sequence (P54764 whole entry): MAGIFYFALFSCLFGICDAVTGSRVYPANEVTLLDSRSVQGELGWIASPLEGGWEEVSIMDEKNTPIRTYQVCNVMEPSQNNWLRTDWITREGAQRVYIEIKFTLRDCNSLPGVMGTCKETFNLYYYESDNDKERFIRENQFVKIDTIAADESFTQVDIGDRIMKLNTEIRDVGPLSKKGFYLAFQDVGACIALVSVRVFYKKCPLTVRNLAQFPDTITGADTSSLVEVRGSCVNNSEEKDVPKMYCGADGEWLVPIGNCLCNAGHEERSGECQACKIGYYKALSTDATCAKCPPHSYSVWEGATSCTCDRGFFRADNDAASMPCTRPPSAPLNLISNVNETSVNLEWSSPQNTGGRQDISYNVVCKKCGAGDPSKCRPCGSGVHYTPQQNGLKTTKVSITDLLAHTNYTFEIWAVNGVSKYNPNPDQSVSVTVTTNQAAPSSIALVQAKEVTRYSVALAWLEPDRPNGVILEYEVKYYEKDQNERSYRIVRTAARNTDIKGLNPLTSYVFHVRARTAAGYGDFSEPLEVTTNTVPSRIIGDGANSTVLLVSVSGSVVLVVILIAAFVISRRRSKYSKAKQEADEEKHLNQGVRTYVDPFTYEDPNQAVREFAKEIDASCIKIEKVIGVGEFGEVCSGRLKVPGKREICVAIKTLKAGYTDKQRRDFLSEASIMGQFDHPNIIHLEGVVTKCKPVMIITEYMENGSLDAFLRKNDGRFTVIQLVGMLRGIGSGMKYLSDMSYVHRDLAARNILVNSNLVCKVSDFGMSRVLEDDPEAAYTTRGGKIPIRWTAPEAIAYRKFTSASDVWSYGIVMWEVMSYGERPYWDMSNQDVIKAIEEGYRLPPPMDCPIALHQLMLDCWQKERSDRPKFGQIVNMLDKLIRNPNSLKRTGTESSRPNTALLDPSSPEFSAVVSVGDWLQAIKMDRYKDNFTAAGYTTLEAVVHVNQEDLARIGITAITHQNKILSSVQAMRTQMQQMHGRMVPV

Take `Nc1ncnc2c1cnn2-c1ccccc1`: the residual activity in assay [1] was 84%; in assay [2], 97%; in assay [3] it was 88%; in assay [4], 102%; in assay [5] it was 97%; in [6] it was 100%. The residual activity in [7] came to 95%; in assay [8] it was 95%; in [9], 102%; in [10], 137%.
As to `COc1cc2nccc(Oc3ccc(NC(=S)NC(=O)c4ccccc4C)cc3)c2cc1OC`, the residual activity in assay [1] worked out at 67%; in [11] it was 91%; in assay [3], 53%; in [4], 90%; in assay [5], 56%; in assay [6], 75%. Further, the residual activity came to 49% in assay [7]; 86% in assay [12]; 70% in assay [13]; 129% in assay [14]; 85% in assay [15]; 67% in assay [16].

As usually defined, the residual activity is the signal under treatment as a percentage of the control signal.
